The campaign covered roughly 420,000 compounds. About 50,000 (12%) were called active. About 26% were inconclusive and are not listed. The call rests on the fitted dose curve; in most records, active means well fitted inhibition curve with a large enough effect; inconclusive means small, poorly fitted or top-dose-only effect; inactive means flat fitted curve, though single readings scatter. What follows is part of a selection rich in actives, with near analogues and random picks from the rest. A call without a number means that no potency is given here.
Test: qHTS for Inhibitors of human tyrosyl-DNA phosphodiesterase 1 (TDP1): qHTS in cells in presence of CPT; further: nearly all actives have a fitted effect of over 55% in size
Details: chicken DT40 Tdp1-/-;hTDP1 cells + 20 nM CPT, ATP luminescence, 48 h; series mostly up to 46.2 µM
How it was run: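 Cell growth measured by CellTiter-Glo luminescence after a minimum 48 h, 37 C compound exposure with 20 nM CPT in Tdp1-knockout DT40 cells stably expressing hTDP1, seeded 400/well; qHTS titration format.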
Potency means the concentration at half of the fitted maximal effect.

SMILES	Potency
CCOc1ccc(N(Cc2ccccc2)C(=O)c2nc(SCC)ncc2Cl)cc1	29.1 µM (active)
O=C1c2ccccc2S(=O)(=O)c2cc(N3CCN(c4ccccn4)CC3)ccc21	inactive
COc1ccc(CNC(=O)CN(C(=O)c2csnn2)c2cnc3ccccc3c2)cc1	inactive
COc1ccc(N2CCN(C(=O)C3CCN(C(=O)c4ccccc4Cl)CC3)CC2)cc1	inactive
CCc1ccc(C(=O)NN=C2CCCCCC2)s1	inactive
Clc1ccc(Nc2ccc3ccccc3n2)cc1	inactive
COCCNc1cc(-c2c(C)noc2C)ncn1	inactive
Cc1ccc(NC(=O)C(=O)NCC(c2cccnc2)N2CCOCC2)cc1 (configuration not stated)	inactive
COc1cc2nc(SCC(=O)Nc3ccccc3F)n3nc(-c4ccccc4)nc3c2cc1OC	inactive
O=C(COc1cc2oc(=O)c3c(c2cc1Cl)CCC3)NCCCN1CCOCC1	inactive
O=C(NCCc1ccccc1)C1CC1	inactive
CC(OC(=O)CCC(=O)c1ccccc1)C(=O)Nc1ccc(F)cc1 (configuration not stated)	inactive
CCOC(=O)c1c(C)c(C(=O)NCCc2ccc(S(N)(=O)=O)cc2)c(C)n1CC	inactive
O=C1OC(Cc2ccccc2)C(c2ccccc2)C1=O (configuration not stated)	inactive
O=C(c1ccc(N2CCCC2=O)cc1)N1CCN(c2ccc(C(F)(F)F)cc2[N+](=O)[O-])CC1	3.66 µM (active)
CC(=O)Nc1c2c(nn1-c1ccc(C)cc1C)CS(=O)C2 (configuration not stated)	inactive
CC(C)OCCCNc1ncnc2c1[nH]c1ccc(F)cc12	2.91 µM (active)
Brc1ccc(Nc2c3c(nc4ncnn24)CCC3)cc1	25.9 µM (active)
COc1ccc2[nH]c(C(=O)N/N=C/c3cc(OC)c(OC)c(OC)c3)cc2c1	inactive
CCOc1ccc(NC(=O)C2CCN(S(=O)(=O)c3cc(-c4noc(C)n4)ccc3C)CC2)cc1	inactive
O=C(O)CC/C(=C\c1cc2c(cc1Br)OCO2)c1nc2ccccc2s1	inactive
O=C(Nc1ccncc1)c1ccc(Cl)c([N+](=O)[O-])c1	11.6 µM (active)
O=C(NCCCn1ccnc1)/C(=C\c1ccccc1F)NC(=O)c1ccccc1	inactive
O=C(Nc1ccc2c(c1)nc1n2CCCCC1)c1cc(S(=O)(=O)N2CCOCC2)ccc1Cl	11.6 µM (active)
CCN(CC)CCCSc1nc2ccccc2s1	inactive

SMILES	Potency
COc1ccc(NC(=O)CSc2nnc(-c3nnn(-c4ccc(F)cc4)c3C)o2)cc1	inactive
COC(=O)C(C)n1cnc2c(nnn2-c2cccc(Cl)c2)c1=O (configuration not stated)	inactive
COc1ccc(CCNC(=O)COC(=O)Cc2ccccc2F)cc1	inactive
COc1cccc(C(=O)Nc2ccc(N3CCCC3)cc2)c1	9.2 µM (active)
S=c1[nH]nc2c3c4c(sc3ncn12)CCCC4	inactive
CN1CCN(c2nc3c(c(=O)[nH]c(=O)n3C)n2Cc2cccc3ccccc23)CC1	inactive
NS(=O)(=O)c1ccc(CCNC(=S)Nc2ccc(S(N)(=O)=O)cc2)cc1	inactive
Cc1csc2nc(O)c(C(=O)NCCN3CCOCC3)c(=O)n12	inactive
COC(=O)c1ccc(/C=C2/C(=O)Oc3ccccc32)cc1	inactive
CC(C)(C)OC(=O)N1CCC(c2c(C(=O)N3CCN(c4cccc(Cl)c4)CC3)cnn2-c2cccc(Cl)c2)CC1	14.6 µM (active)
COc1cc(NC(=O)CN(C)S(=O)(=O)c2ccc3nc(C)sc3c2)cc(OC)c1	inactive
O=c1c2ccccc2nnn1CSc1nnnn1-c1ccccc1	inactive
Oc1c(Cl)cc(Cl)cc1/C=N/c1ncn[nH]1	inactive
CCc1cnc2c(c1SCC(=O)N1CCC(C)CC1)c(=O)n(C)c(=O)n2C	20.6 µM (active)
COc1cccc(C(O)c2nc3ccccc3n2C)c1 (configuration not stated)	inactive
CCOc1ccc(NC(=O)CN(Cc2ccccc2)S(=O)(=O)c2ccc(Cl)cc2)cc1	inactive
CSc1ccc(CNC(=O)c2ccc(NC(=O)C3=CSCCO3)cc2)cc1	inactive
CCCCNC(=O)c1ccc(-n2c(=S)[nH]c3ccccc3c2=O)cc1	inactive
CCC(C)NC(=O)c1cc(Cl)ccc1OC (configuration not stated)	inactive
Cc1ccc(CNC(=O)CCC(=O)N2Cc3ccccc3Oc3ncccc32)cc1	inactive
COc1cccc(NC(=O)c2csnn2)c1	inactive
COc1ccccc1-n1c(SCC(=O)Nc2ccc(Cl)cc2)nc(O)c(Cc2ccccc2)c1=O	inactive
COCCNc1nc(-n2nc(C)cc2C)nc2sc3c(c12)CCCC3	3.66 µM (active)
Cc1cc(C)c(S(=O)(=O)N2C=CC(C(F)(F)F)=NCC2)c(C)c1	inactive
Cc1ccc(NC(=S)NC2CCCC2)cc1	inactive

SMILES	Potency
O=C(COC(=O)c1ccccc1O)NCc1ccco1	inactive
C=CS(=O)c1sc(Cl)c(N2CCOCC2)c1[N+](=O)[O-] (configuration not stated)	0.731 µM (active)
CS(=O)(=O)N(CC(=O)NC1CCCC1)Cc1ccc(F)cc1	inactive
Cc1c(Br)c([N+](=O)[O-])nn1C(C)C(=O)Nc1nccs1 (configuration not stated)	inactive
Cc1cccc(OCCC(=O)Nc2ccccc2C(N)=O)c1	9.2 µM (active)
COc1ccccc1C(=O)COC(=O)COc1ccc(C#N)cc1	inactive
O=C(Nc1ccccc1Cl)N1CCC(CN2CCCCC2)CC1	inactive
COc1ccccc1NC(=O)COC(=O)c1ccccc1SCC(=O)N1CCCC1	inactive
CC(=O)Nc1cccc(C(=O)OCC(=O)Nc2nnc(-c3ccccc3)o2)c1	inactive
COc1ccccc1NC(=O)c1oc2ccccc2c1NC(=O)COc1ccccc1OC	inactive
COc1cc(N=Cc2c(O)c3ccccc3oc2=O)c(OC)cc1Cl	inactive
O=C(c1cnccn1)N1CCN(S(=O)(=O)c2cccc(Cl)c2)CC1	inactive
O=C(Cn1nc([N+](=O)[O-])nc1Br)NC1CCCCC1	inactive
Cc1ccc(N2CCN(C3=NC(=O)/C(=C\c4cccs4)S3)CC2)cc1	inactive
COc1ccccc1-n1c(-c2cc(-c3ccco3)[nH]n2)n[nH]c1=S	inactive
C=CCNC(=O)COc1coc(CN2CCN(Cc3ccccc3)CC2)cc1=O	inactive
Cc1cn(COC/C=C/c2ccccc2)c(=O)[nH]c1=O	inactive
CC1(C(=O)NCCc2c[nH]c3ccccc23)C=CC2(CCCCC2)N1C(=O)c1ccccc1 (configuration not stated)	18.4 µM (active)
CCc1ccc(C(=O)OCC(=O)Nc2cccc(S(=O)(=O)NC3=NCCCCC3)c2)cc1	inactive
Cc1ccc(S(=O)(=O)N2CCN(Cc3cccc(C)c3O)CC2)cc1	inactive
O=C(Nc1nc2ccc(F)cc2s1)c1nc(SCc2ccccc2F)ncc1Cl	inactive
CCC1(c2ccccc2)NC(=O)N(CC(=O)Nc2ccccc2C(=O)NC2CCCC2)C1=O (configuration not stated)	inactive
CC(C)n1c(-c2cccs2)nc2ccccc21	inactive
O=C(CCCn1c(=O)[nH]c2cc(Cl)ccc2c1=O)NCCN1CCN(c2ccccc2)CC1	23.1 µM (active)
CCOC(=O)N1CCC(=NNC(N)=O)CC1	inactive

SMILES	Potency
O=C(/C=C/c1cn(CC(O)CN2CCc3ccccc32)c2ccccc12)c1ccc(Br)cc1 (configuration not stated)	18.4 µM (active)
CC(=O)NN=C(C)c1ccc(NC(=O)C2CC2)cc1	inactive
CCC1CCCCN1C(=O)Cn1c(=O)n(CCCCCC(=O)NCc2ccccc2)c(=O)c2sccc21 (configuration not stated)	16.4 µM (active)
CC1CCCCC12NC(=O)N(CC(=O)Nc1ccc(S(=O)(=O)Nc3ncccn3)cc1)C2=O (configuration not stated)	inactive
COc1ccc(CCNc2ncnc3nc[nH]c23)cc1OC	18.4 µM (active)
OCC1(Cc2ccccc2C(F)(F)F)CCN(Cc2cccc3cnccc23)CC1	inactive
COc1ccc(NC(=O)C(=O)NCC(=O)Nc2cccc(C(F)(F)F)c2)cc1	inactive
COc1cc2nnn(-c3ccncc3)c2cc1OC	inactive
O=C(O)c1ccccc1C(=O)NC1=NN(c2ccccc2)CC1	inactive
COc1cccc(OC)c1C(=O)N1CCN(Cc2cccnc2)CC1	inactive
CC1CC(C)CN(CCC(=O)Nc2ccc3c(c2)CCC3)C1 (configuration not stated)	inactive
O=C(NCCSc1ncc(-c2ccccc2)[nH]1)c1ccco1	inactive
COc1ccc(CCNS(=O)(=O)c2cccc3cccnc23)cc1OC	inactive
Cc1cc(C)c(S(=O)(=O)NN=C2c3ccccc3[C@H]3Cc4csc[n+]4[C@@H]23)c(C)c1	29.1 µM (active)
Cn1cc(CCC(=O)NCc2ccc3c(c2)OCO3)c2ccccc21	inactive
CCOc1ccccc1C(=O)NCC(c1ccc(N(C)C)cc1)N1CCCC1 (configuration not stated)	20.6 µM (active)
Cc1cc(S(=O)(=O)NCC(C)C)ccc1OCC(=O)NC1CC1	inactive
Cc1cccc2[nH]c(CN(C)C(=O)C3CCC(=O)N(CCc4ccccc4)C3)nc12 (configuration not stated)	inactive
Cc1cccc(CS(=O)(=O)c2ncc(Cl)c(C(=O)Nc3ccc(F)cc3)n2)c1	1.3 µM (active)
COc1ccc(C(=O)NCC(=O)N/N=C/c2ccc([N+](=O)[O-])s2)cc1OC	20.6 µM (active)
O=C(CSc1ncn[nH]1)N/N=C/c1ccc(F)cc1	inactive
CCn1c(O)c2ccc(C(=O)N=NC(=O)c3cccnc3)cc2c1O	inactive

Source: PubChem BioAssay AID686979 (National Center for Advancing Translational Sciences (NCATS), 2013)
